According to PubChem BioAssay AID651815 (National Center for Advancing Translational Sciences (NCATS), 2012):
Hit rate of the full screen: of about 2,100 compounds, about 1,100 (52%) were called active. About 29% were inconclusive and are not listed. The set was probably picked from earlier hits. Some of the results follow. Unmarked numbers belong to inactive results. Calls follow the shape of the dose curve; as a rule, active = well fitted inhibition curve with a large enough effect; inconclusive = small, poorly fitted or top-dose-only effect; inactive = no such curve, though single readings can be large or run the other way.

Biological target: DNA dC->dU-editing enzyme APOBEC-3F (Homo sapiens) (UniProt Q8IUX4)
Experiment: qHTS for inhibitors of Vif-A3F interactions: Cherry picks counterscreen; also: nearly all actives have a fitted effect of over 65% in size
Details: HeLa A3F-eYFP/Vif cells, eYFP fluorescence, 24 h; series mostly up to 46.1 µM; activity, negative = inhibitor: at the top concentration
Source text: The recent discovery and characterization of host restriction factors, which provide a potent defense to invading retroviruses, has provided new targets for antiviral drug development. APOBEC3G (A3G) and APOBEC3F (A3F) are potent cytidine deaminases that block HIV-1 replication; HIV-1 expresses the Vif protein, which counteracts A3G and A3F by binding to them and inducing their proteasomal degradation. The Vif-A3G and Vif-A3F interactions provide two potential targets for development of small molecules which can interfere with the ability of Vif to degrade A3G or A3F. […] To identify inhibitors that can interfere with Vif mediated degradation of A3G and A3F, we have developed Hela cell lines that stably express A3G or A3F tagged with eYFP at the C-terminal end (A3G-eYFP or A3F-eYFP, respectively) and Vif. In the absence of an inhibitor, Vif induces degradation of A3G-eYFP and A3F-eYFP, and the cells are not fluorescent. In the presence of an inhibitor, it is expected that Vif will be unable to degrade A3G-eYFP and/or A3F-eYFP, resulting in an increase in yellow fluorescence. In this counterscreen assay, Vif A3F was screened against the cherry picks ordered from the MLSMR. NIH Chemical Genomics Center [NCGC] NIH Molecular Libraries Probe Centers Network [MLPCN] MLPCN Grant: MH093245 Assay Submitter (PI): Vinay Pathak, National Cancer Institute
A3F-Vif cells were harvested from T225 flask and resuspended in phenol free OPTI-MEM medium with 5% FBS. Then 5 uL of 140,000 cells/mL resuspended cells was dispensed into each well of low base Aurora COC 1,536-well plates (black walled, clear bottom) using a Multidrop Combi dispenser. After overnight culture at 37 deg C with 5% CO2, a total of 23 nL of compounds at 5 selected concentrations from the NPC or positive control (2 mM stock of MG132) in DMSO was transferred to each well of the assay plate using a pintool (Kalypsys, San Diego, CA), and the plates were further incubated at 37 deg C with 5% CO2 for 24 hours. After that, the plates were measured on Acumen Explorer (TTP Lab Tech). The fluorescence was detected by 488 nm/Ex and […].
% is scaled to controls: 0 for no effect and ±100 for the full control effect; potency is read from the fitted curve at half-maximal effect.

Sequence of DNA dC->dU-editing enzyme APOBEC-3F (Homo sapiens) (Q8IUX4 whole entry, looked up): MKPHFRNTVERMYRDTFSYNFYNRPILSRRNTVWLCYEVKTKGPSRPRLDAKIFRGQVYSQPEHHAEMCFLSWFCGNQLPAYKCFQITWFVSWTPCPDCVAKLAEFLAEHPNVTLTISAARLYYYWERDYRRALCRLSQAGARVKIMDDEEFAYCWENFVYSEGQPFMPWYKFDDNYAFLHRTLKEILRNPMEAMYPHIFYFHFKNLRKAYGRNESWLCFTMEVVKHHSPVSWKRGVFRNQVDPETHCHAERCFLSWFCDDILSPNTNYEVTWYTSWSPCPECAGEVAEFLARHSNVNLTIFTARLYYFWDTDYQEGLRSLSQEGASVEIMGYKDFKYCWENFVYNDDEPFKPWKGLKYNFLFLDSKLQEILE

SMILES | Potency | activity, negative = inhibitor
N#C/C(=C/c1ccc(N2CCOCC2)o1)C(=O)NC1CCCCC1 | 18.4 µM (active) | 
CCCC(=O)NC1=C(Cl)C(=O)c2ccccc2C1=O |  | 33.8%
O=C(NC(=S)Nc1c(Cl)cc(Cl)cc1Cl)c1ccccc1 |  | 0.68%
O=C(Cc1nc2ccccc2[nH]c1=O)c1ccc(Cl)cc1 | 8.2 µM (active) | 
Clc1ccccc1/C=N/NC1=Nc2cccc3cccc1c23 | 16.4 µM (active) | 
CCn1c(/C=C/c2ccc([N+](=O)[O-])o2)nc2ccccc2c1=O | 11.6 µM (active) | 
CN(C)c1ccc(/C=C/c2cc[n+](C)cc2)cc1 | 17.7 µM (active) | 
COc1cc(C2C3=C(COC3=O)Oc3cc4c(cc32)OCO4)ccc1OC(C)=O (centres undefined) | 3.14 µM (active) | 
O=C1NC(c2ccccc2Br)=N/C1=C\c1ccco1 |  | -3.88%
CC(=O)Nc1cccc(-c2ccnc3c2CC(C)(C(=O)NCc2ccccc2)O3)c1 (centres undefined) | 2.8 µM (active) | 
CN(C)c1ccc(/C=C/c2ccnc3ccc(-c4ccccc4)cc23)cc1 | 9.2 µM (active) | 
O=[N+]([O-])c1ccccc1C1Nc2cccc3cccc(c23)N1 |  | 9.7%
O=C(NC1C/C(=N/O)c2cc3c(cc21)OCO3)C(F)(F)F (centres undefined) |  | 11.8%
COCc1cc(C)nc(SCC(=O)Nc2ccc3[nH]c(=O)[nH]c3c2)c1C#N |  | -19.9%
COCCNC(=S)N/N=C(\C)c1ccc(OC(F)F)cc1 |  | 10.2%
CSc1cccc(NC(=O)c2cc3c(COC(C)=O)cnc(C)c3oc2=O)c1 |  | 3.84%
CN1C2CCC1/C(=C/c1cccn1C)C(=O)/C2=C\c1cccn1C | 18.4 µM (active) | 
C/C(CC(=O)NCc1ccc(Cl)cc1)=N\NC(=O)COc1ccc(C)cc1Br | 15.8 µM (active) | 
COc1cc(C(=O)Nc2ccc(C)cc2)c2ccccc2n1 | 1.77 µM (active) | 
COC(=O)Nc1ccc(S(=O)(=O)N2CCCc3ccccc32)cc1 | 5.59 µM (active) | 
C=CCN1C=CC(=CC=C(C#N)C#N)C=C1 | 17.7 µM (active) | 
COc1ccc(-c2ccc3c(c2)S(=O)(=O)c2cccc(C(=O)NCc4cccc(OC(F)(F)F)c4)c2C3=O)cc1OC | 3.66 µM (active) | 
COc1ccc2nc3ccccc3nc2c1NC(=O)c1ccc(Cl)cc1 | 23.1 µM (active) | 
Cc1nnc(NC(=O)CSc2nc(C(C)C)nc3ccccc23)s1 | 8.86 µM (active) | 
Cc1ccc(Cn2c(SCc3ccc(C(=O)NC4CCCC4)cc3)nc3ccncc32)cc1 |  | -1.67%

SMILES | Potency | activity, negative = inhibitor
COc1ccccc1C1=NOC(COc2ccc3c(C)cc(=O)oc3c2)C1 (centres undefined) | 1.12 µM (active) | 
COc1cc(C(=O)N/N=C/C2CC=CCC2)cc(OC)c1OC (centres undefined) |  | -4.4% [at 36.9 µM]
CC[n+]1ccccc1/C=C1\Sc2ccc(C)cc2N1C | 20.6 µM (active) | 
COc1ccc2[nH]c(C(=O)N/N=C/c3ccc(OC)c(O)c3)cc2c1 | 3.14 µM (active) | 
Cc1c(C(=O)Nc2ccc(C(C)C)cc2)sc2nc3n(c(=O)c12)CCC3 |  | -7.16%
O=C1[C@@H]2[C@@H](CN3CN(c4ccccc4)N=C(c4ccccc4)[C@@]23c2ccccc2)C(=O)N1c1ccccc1 |  | 15.5%
O=C(c1ccccc1F)n1c2c(c3ccccc31)CCCC2 | 11.2 µM (active) | 
O=[N+]([O-])c1ccc(-c2ccc(/C=N/Nc3nc(NCc4ccccc4)nc(N4CCOCC4)n3)o2)cc1 | 18.4 µM (active) | 
COc1cc2c3nnc(-c4ccccc4)c-3cn(Cc3ccccc3F)c2cc1OC | 3.66 µM (active) | 
COc1cc2c3nnc(-c4ccc(F)cc4)c-3cn(Cc3ccccc3F)c2cc1OC | 16.4 µM (active) | 
O=C(/C=C/c1ccc(Cl)cc1)c1ccc([N+](=O)[O-])o1 | 9.94 µM (active) | 
CC(=O)Nc1ccc(-c2ccnc3c2CC(C(=O)NCc2cccc(Cl)c2)O3)cc1 (centres undefined) | 3.53 µM (active) | 
CCN1C/C(=C\c2cccc([N+](=O)[O-])c2)C(=O)/C(=C/c2cccc([N+](=O)[O-])c2)C1 | 2.5 µM (active) | 
N#Cc1cc2ccccc2nc1SCc1ccccn1 | 16.4 µM (active) | 
O=C(COC(=O)c1ccc(NS(=O)(=O)c2cccs2)cc1O)NCc1ccccc1 | 4.44 µM (active) | 
COc1ccc2c(c1)c1nc3ccccc3nc1n2CC(=O)OC(C)C | 3.66 µM (active) | 
CCOc1ccc(S(=O)(=O)NCc2ccccn2)cc1NC(=O)c1ccccc1 | 3.14 µM (active) | 
COc1ccc(NC(=O)/C(C#N)=C\C=C\c2ccco2)cc1 | 7.04 µM (active) | 
O=C(/C=C/c1ccc([N+](=O)[O-])o1)NNC(=O)c1ccc(F)cc1 | 2.8 µM (active) | 
CCOC(=O)c1ccc(NC(=O)CSc2nc(-c3cccs3)cc(C(F)(F)F)c2C#N)cc1 | 16.4 µM (active) | 
Cc1cnc(NC(=O)CC(C)c2ccccc2)s1 (centres undefined) | 5.59 µM (active) | 
Nc1ccccc1C=C1Cc2ccccc2C1=O | 16.4 µM (active) | 
O=C(NCc1cccc(C(F)(F)F)c1)c1cccc2c1C(=O)c1ccc(N3CCC(Cc4ccccc4)CC3)cc1S2(=O)=O | 18.4 µM (active) | 
CN(C)c1ccc(/C=C/C(=O)c2ccc(O)cc2)cc1 | 4.61 µM (active) | 
